Test [1] in a line: P. berghei load reduction in hepatocytes – cell-based, HepG2, luciferase luminescence, HepG2 viability, primary screen (AID 624349; in the data active = parasite load remaining mostly below about 12%, no sharp cut-off; inactive = mostly above about 10%;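 note: 100% = mean of DMSO negative control wells on the same plate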). The following applies: P. berghei liver stage in HepG2, luciferase luminescence, concentration not given here; parasite load remaining: stronger effect = lower value; viability: measured here: HepG2 viability without parasites.
Test [2] can be described thus: signal quenchers or enhancers, Cy5 substrate/SSB – biochemical, NIH Clinical Collection, E. coli SSB, artefact control for HCV NS3 helicase inhibitor project (AID 743268; call rule not given here). The following applies: Cy5-oligo bound E. coli SSB, fluorescence interference.
The subject of test [3] is Hepatitis C virus NS3 helicase. In words: blockers of NS3h binding to DNA – biochemical, fluorescence polarization, NIH Clinical Collection, primary screen (AID 743270; call rule not given here). Particulars: NS3 helicase binding to Cy5-dT15 DNA, stronger effect = higher value, concentration not given here. For orientation: Polarisation of emitted light reports the rotation of a fluorescent probe.
For test [4], the target named is Single-stranded DNA-binding protein (Escherichia coli (strain K12)) (UniProt P0AGE0). In words: SSB-ssDNA binding inhibitors – biochemical, fluorescence polarization, NIH Clinical Collection, counter-screen for HCV NS3 helicase inhibitor project (AID 743271; in the data active = inhibition above about 28%). Particulars: E. coli SSB-DNA binding, stronger effect = higher value, concentration not given here.
Test [5] can be described thus: compounds distorting NS3 helicase fluorescence signal – biochemical, NIH Clinical Collection, artefact control for HCV NS3 helicase inhibitor project (AID 743272; call rule not given here;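 note: HCV NS3 helicase with a Cy5 labelled single stranded DNA probe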). Particulars: fluorescence interference counterscreen, HCV NS3 helicase assay; stronger effect = lower value.
Test [6] has as its target 6-phosphogluconate dehydrogenase, decarboxylating (Homo sapiens) (UniProt P52209). In words: inhibition of human phosphogluconate dehydrogenase – biochemical, recombinant enzyme, NADPH absorbance, primary screen (AID 1159550;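 active = at least 20% inhibition of 6-phosphogluconate dehydrogenase activity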). Particulars: recombinant 6PGD, NADPH absorbance 341 nm; at 10 µM; stronger effect = higher value.
Test [7] is described as follows: modulation of C. elegans fzo-1 (AID 1259413; call rule not given here;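 note: fzo-1 mutant C. elegans worms in liquid wells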). The following applies: C. elegans fzo-1 modulator screen, mean read-out; stronger effect = higher value.
The nature of test [8]: viability loss with induced miR-34 in A549 – imaging, A549 dox-inducible miR-34, nuclei and caspase counts, primary screen (AID 1347080;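 active = compounds whose cell count with miR-34 switched on is under 0.7 times the count with it off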). Particulars: A549 miR-34 inducible, Hoechst nuclei count, 48 h.
Test [9] has as its target NAD(+) hydrolase SARM1 (Homo sapiens) (UniProt Q6SZW1). In words: blocking NAD cleavage by SARM1 SAM-TIR – cell lysate, NAD-Glo luminescence (AID 1508614;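 active = compound whose remaining NAD level is above about 45 nM, limit read from the data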;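 note: higher remaining NAD means stronger inhibition of SARM1 NADase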). The following applies: SAM-TIR HEK293T lysate NADase, at 1 µM, stronger effect = higher value.
In test [10] the target is Mitogen-activated protein kinase 7 (Homo sapiens) (UniProt Q13164). In words: Gal4-ERK5 driven luciferase induction – cell-based, HTS, primary screen (AID 1508626;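 active = luciferase signal above three times the same-plate solvent-only control wells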;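 note: luciferase driven by Gal4-ERK5 fusion binding five Gal4 sites before minimal TATA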). The following applies: HeLa Gal4-ERK5 transactivation, 18 h, at 5 µM, stronger effect = higher value.
Sequence of Mitogen-activated protein kinase 7 (Homo sapiens) (Q13164 whole entry, looked up, the tested form may be a part): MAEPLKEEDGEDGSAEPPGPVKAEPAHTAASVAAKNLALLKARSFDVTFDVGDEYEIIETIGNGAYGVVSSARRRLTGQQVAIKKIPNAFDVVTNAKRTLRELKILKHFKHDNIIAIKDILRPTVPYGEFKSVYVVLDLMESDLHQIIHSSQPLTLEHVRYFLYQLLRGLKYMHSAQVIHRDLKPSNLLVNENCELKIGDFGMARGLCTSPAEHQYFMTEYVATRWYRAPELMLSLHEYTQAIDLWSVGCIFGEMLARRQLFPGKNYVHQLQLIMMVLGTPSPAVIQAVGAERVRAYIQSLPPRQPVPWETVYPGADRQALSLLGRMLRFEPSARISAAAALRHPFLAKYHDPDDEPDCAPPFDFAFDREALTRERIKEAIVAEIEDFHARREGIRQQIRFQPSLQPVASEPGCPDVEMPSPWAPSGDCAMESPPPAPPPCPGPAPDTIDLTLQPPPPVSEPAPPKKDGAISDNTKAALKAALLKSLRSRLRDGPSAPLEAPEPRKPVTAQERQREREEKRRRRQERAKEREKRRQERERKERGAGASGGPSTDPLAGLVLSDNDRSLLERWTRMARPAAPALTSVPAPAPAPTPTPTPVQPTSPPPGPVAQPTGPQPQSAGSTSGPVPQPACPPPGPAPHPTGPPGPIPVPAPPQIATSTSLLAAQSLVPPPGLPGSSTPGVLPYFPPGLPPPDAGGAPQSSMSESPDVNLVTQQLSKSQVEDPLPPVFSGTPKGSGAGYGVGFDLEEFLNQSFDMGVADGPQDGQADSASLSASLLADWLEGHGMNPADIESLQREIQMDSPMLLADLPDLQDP
A short description of test [11]: galactose survival enhancers in mitochondrial complex I cybrids – cell-based, galactose medium, ATP luminescence, primary screen (AID 1645843;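 active = z-score of at least 1.8 in each of two replicates, scored against plate mean and spread of sample wells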;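 note: positive z means more ATP and so rescue of galactose-driven cybrid death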). Particulars: complex I mutant cybrid cells, 72 h, stronger effect = higher value.
The next test relates to F380Y. In words: BK channel mutant inhibitors and activators – cell-based, U2OS BacMam, thallium flux, beta subunits, selectivity assay, profiling panel (AID 1259406).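 Note: initial slope of Thallos dye fluorescence rise after thallium is added; log ratio against the mean of 0.3% DMSO vehicle wells on the same plate.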 The following applies: U2OS BacMam BK variants, at 30 µM.
For the next test, the system named is F380Y/beta2Delta. Described as above. Particulars: U2OS BacMam BK variants, at 30 µM.
In test [12] the target is Calcium-activated potassium channel subunit alpha-1 (Homo sapiens) + Leucine-rich repeat-containing protein 26 (Homo sapiens) (UniProt Q12791+Q2I0M4). The test is described as above. Particulars: U2OS BacMam BK variants, F380Y/Slo1WT/gamma1, at 30 µM.
Sequence of Calcium-activated potassium channel subunit alpha-1 (Homo sapiens) + Leucine-rich repeat-containing protein 26 (Homo sapiens) (Q2I0M4 whole entry, looked up, one chain of several): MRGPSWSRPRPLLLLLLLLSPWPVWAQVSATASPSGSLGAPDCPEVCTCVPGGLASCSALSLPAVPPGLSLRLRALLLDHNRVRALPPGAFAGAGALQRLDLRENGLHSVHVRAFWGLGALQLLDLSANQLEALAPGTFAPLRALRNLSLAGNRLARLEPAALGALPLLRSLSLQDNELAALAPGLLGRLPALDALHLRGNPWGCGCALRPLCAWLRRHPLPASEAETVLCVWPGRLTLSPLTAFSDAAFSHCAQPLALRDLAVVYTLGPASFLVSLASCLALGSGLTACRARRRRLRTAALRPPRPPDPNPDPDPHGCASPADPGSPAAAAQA
In the next test the test system is R275C. The test is described as above. The following applies: U2OS BacMam BK variants, at 30 µM.
The subject of another test is R275C/beta1. The description is as above. The following applies: U2OS BacMam BK variants, at 30 µM.
The subject of the next test is R275C/beta2Delta. The description is as above. Particulars: U2OS BacMam BK variants, at 30 µM.
Test [13] can be described thus: EMT-state selective cytotoxicity in co-culture – imaging, PC-3E GFP, TEM4-18 mCherry, primary screen (AID 1345086;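 active = compounds killing one labelled cell type while sparing the other, by normalised counts and ratio limits, not self-fluorescent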;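 for all read-outs here: cells exposed to compound for 72 h before imaging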;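 for red/green cell ratio (normalised): normalised mesenchymal count divided by normalised epithelial count so high means epithelial killing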). The following applies: PC-3E GFP / TEM4-18 mCherry co-culture, imaging cell counts, at 1 µM; for red/green cell ratio (normalised): actives lie on both sides, counts scaled to control wells, 1 = unselective.
Where [14] appears, read: stronger effect = lower value, cell number ratio, induced over uninduced.
The mark [15] stands for this setting: measured here: relative caspase fold change +Dox/-Dox.
The mark [16] stands for this setting: measured here: total cells with miR-34 induction, stronger effect = lower value.
[17] abbreviates: measured here: total cells without miR-34 induction.
[18] abbreviates: measured here: epithelial PC-3E GFP cell survival.
[19] abbreviates: measured here: mesenchymal TEM4-18 mCherry cell survival.

Where “and” joins values, the source holds several entries; their conditions need not be identical. Equal values may be shown once. Calls of active or inactive are those of the source.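 Rule for the calls, unless noted: active = thallium flux through the channel raised or lowered by more than 3 SD from vehicle-only wells, actives on both sides; inactive = the rest.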

From PubChem BioAssay come the findings set out here.

By viability is commonly meant a read-out of living cells in per cent, often relative to untreated cells. As a reminder, the inhibition is the change of the read-out against control, counted positive when it falls.

Sequence of 6-phosphogluconate dehydrogenase, decarboxylating (Homo sapiens) (P52209 whole entry, looked up): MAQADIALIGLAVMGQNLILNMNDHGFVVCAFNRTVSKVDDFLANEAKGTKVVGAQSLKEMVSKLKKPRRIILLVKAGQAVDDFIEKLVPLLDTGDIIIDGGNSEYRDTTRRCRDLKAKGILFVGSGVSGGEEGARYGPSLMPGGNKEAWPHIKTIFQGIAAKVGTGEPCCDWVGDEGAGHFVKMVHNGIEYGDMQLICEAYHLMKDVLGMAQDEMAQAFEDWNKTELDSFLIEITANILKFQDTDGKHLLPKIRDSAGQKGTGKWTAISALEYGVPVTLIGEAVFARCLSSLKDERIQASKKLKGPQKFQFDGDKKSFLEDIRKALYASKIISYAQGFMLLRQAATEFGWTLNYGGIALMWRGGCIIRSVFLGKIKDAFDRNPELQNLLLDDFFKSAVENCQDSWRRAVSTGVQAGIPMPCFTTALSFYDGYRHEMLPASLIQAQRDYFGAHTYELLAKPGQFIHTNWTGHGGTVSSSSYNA
Sequence of NAD(+) hydrolase SARM1 (Homo sapiens) (Q6SZW1 whole entry, looked up, the tested form may be a part): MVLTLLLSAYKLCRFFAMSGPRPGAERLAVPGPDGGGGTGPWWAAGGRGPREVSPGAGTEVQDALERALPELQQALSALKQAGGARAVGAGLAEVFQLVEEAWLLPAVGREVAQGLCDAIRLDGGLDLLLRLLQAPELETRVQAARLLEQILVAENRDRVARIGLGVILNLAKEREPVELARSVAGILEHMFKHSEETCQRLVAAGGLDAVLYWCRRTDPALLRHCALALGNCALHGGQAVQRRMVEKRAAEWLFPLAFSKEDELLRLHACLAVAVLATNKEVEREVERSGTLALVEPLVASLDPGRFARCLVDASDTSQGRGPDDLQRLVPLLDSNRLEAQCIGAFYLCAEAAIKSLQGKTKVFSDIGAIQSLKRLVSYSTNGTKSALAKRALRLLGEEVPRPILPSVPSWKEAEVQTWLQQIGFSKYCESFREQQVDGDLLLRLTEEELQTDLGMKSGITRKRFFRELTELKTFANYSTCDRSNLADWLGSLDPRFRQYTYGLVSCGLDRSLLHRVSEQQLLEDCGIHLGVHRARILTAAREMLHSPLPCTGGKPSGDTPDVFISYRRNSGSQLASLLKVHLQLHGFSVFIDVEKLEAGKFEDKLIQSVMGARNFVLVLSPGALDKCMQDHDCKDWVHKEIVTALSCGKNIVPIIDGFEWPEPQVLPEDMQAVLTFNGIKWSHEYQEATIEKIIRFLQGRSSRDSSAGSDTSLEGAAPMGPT

With `CC(=O)O[C@]1(C(C)=O)CC[C@H]2[C@@H]3C[C@H](C)C4=CC(=O)CC[C@]4(C)[C@H]3CC[C@@]21C`, the parasite load remaining in test [1] was 22.6% (inactive). The compound further came in with a viability in test [1] of 77.3%. Besides, the fluorescence ratio in test [2] is 0.99 (inactive); in test [5] it was 0.97 (inactive). Moreover, the inhibition was -0.45% (inactive) in test [3], -0.48% (inactive) in test [4] and 2.85% (inactive) in test [6]. Moreover, in test [7], the mean signal was 251 (inactive). Further, the fold change in test [8] (setting [14]) was 0.928 (inactive); in test [8] (setting [15]), 1.75. In addition, the cell count in test [8] (setting [16]) worked out at 7550; in test [8] (setting [17]), 8130. Also, the remaining NAD in test [9] was 10 nM (inactive). Besides, the luciferase signal in test [10] is 68 AU (inactive). In test [11], the z-score is -1.19 (inactive). Besides, the log fold change Tl+ flux was -0.0294 (inactive) in the test on F380Y; -0.0667 (inactive) in the test on F380Y/beta2Delta; -0.0359 (inactive) in test [12]; -0.0267 (inactive) in the test with R275C; 0.0157 (inactive) in the test on R275C/beta1; 0.0115 (inactive) in the test with R275C/beta2Delta.

For `CN=C(N)NCCC[C@H](N)C(=O)O`, in test [1], the parasite load remaining was 97.7% (inactive). This compound also returned a viability in test [1] of 72.8%. Besides, the fluorescence ratio in test [2] was 0.99 (inactive); in test [5] it was 0.93 (inactive). The inhibition in test [3] is -3.56% (inactive); in test [4] it was -2.41% (inactive); in test [6], 3.01% (inactive) and 12.6% (inactive). The mean signal in test [7] is 269 (inactive). Also, the red/green cell ratio (normalised) in test [13] is 1.23 (inactive). In addition, the values for the normalised cell number in test [13] (setting [18]) and in test [13] (setting [19]) were 0.78 and 0.95, respectively. Moreover, the fold change in test [8] (setting [14]) was 0.994 (inactive) and 0.867 (inactive); in test [8] (setting [15]), 0.824 and 0.665. Also, the cell count in test [8] (setting [16]) was 9540 and 7760; in [8] (setting [17]), 9600 and 8960. For the same compound, in [11], the z-score is 0.22 (inactive).

Consider `O=c1ccc2ccc(O)cc2o1`, for which, in [6], the inhibition was 5.77% (inactive). Besides, the red/green cell ratio (normalised) in test [13] was 0.88 (inactive). The normalised cell number in test [13] (setting [18]) is 1.05; in test [13] (setting [19]), 0.93.

As to `CC(=O)OCC(=O)[C@@]1(O)CC[C@H]2[C@@H]3C[C@H](C)C4=CC(=O)C=C[C@]4(C)[C@H]3[C@@H](O)C[C@@]21C`, the parasite load remaining in [1] is 68.8% (inactive). Also, in test [1], the viability stood at 94.7%. For the same compound, the fluorescence ratio in test [2] is 0.98 (inactive); in [5] it was 0.99 (inactive). For the same compound, the results for the inhibition in test [3], in test [4] and in [6] were -2.27% (inactive), 0.29% (inactive) and 6.5% (inactive), respectively. Besides, the mean signal in test [7] is 251 (inactive). Also, the fold change in [8] (setting [14]) was 0.982 (inactive); in [8] (setting [15]), 1.01. Moreover, the cell count in test [8] (setting [16]) worked out at 8310; in [8] (setting [17]) it was 8460. Further, the luciferase signal in [10] was 112 AU (inactive). In addition, in test [11], the z-score is -0.46 (inactive). In addition, the log fold change Tl+ flux with F380Y is 0.0243 (inactive); in the test on F380Y/beta2Delta it was 0.0726 (inactive); in test [12], 0.0089 (inactive); in the test with R275C, 0.0193 (inactive); in the test on R275C/beta1, 0.0544 (inactive); in the test on R275C/beta2Delta, 0.0284 (inactive).

As to `C#C[C@]1(OC(C)=O)CC[C@H]2[C@@H]3CCC4=CC(=O)CC[C@@H]4[C@H]3CC[C@@]21C`, the parasite load remaining in test [1] is 26.4% (inactive). This compound also gave a viability in test [1] of 96.7%. Moreover, the fluorescence ratio in test [2] is 1.05 (inactive); in test [5], 0.89 (inactive). Besides, the inhibition in test [3] was -3.18% (inactive); in test [4], 7.15% (inactive); in [6], -1.74% (inactive). Also, the results for the fold change in test [8] (setting [14]) and in test [8] (setting [15]) were 0.989 (inactive) and 1.09, respectively. For the same compound, the cell count in test [8] (setting [16]) was 9170; in [8] (setting [17]), 9280. Further, the remaining NAD in test [9] was 24 nM (inactive). For the same compound, in [10], the luciferase signal was 28 AU (inactive). Besides, in [11], the z-score was -1.36 (inactive). The log fold change Tl+ flux in the test on F380Y is -0.0982 (inactive); in the test with F380Y/beta2Delta it was -0.0589 (inactive); in test [12], -0.0258 (inactive); with R275C, -0.00546 (inactive); in the test with R275C/beta1 it was 0.0232 (inactive); in the test on R275C/beta2Delta it was 0.0192 (inactive).
